Here are results for 90 compounds from PubChem BioAssay AID1861 (The Scripps Research Institute Molecular Screening Center, 2009).

Structures are written as SMILES. Hit rate of the full screen: of about 290,000 compounds, about 3,100 (1.1%) were called active. Many of the other results were omitted from the sample, so actives are more common in it than they were. Values without a mark were called inactive. Rule as the data show it: active = inhibition above about 16% (passing the limit was not always enough); inactive = the rest.

For this assay, the target named is Neuropeptides B/W receptor type 1 (Homo sapiens) (UniProt P48145). Description: blockers of human neuropeptide B/W receptor 1 – cell-based, fluorescence, single concentration, primary screen (AID 1861).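 Also: cells stimulated with the agonist NPW; 0% = agonist with vehicle and 100% = vehicle without agonist.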 The note with it: GPR7-expressing cells, fluorescence antagonist assay; at 4.4 µM; hits give high values.
Sequence of Neuropeptides B/W receptor type 1 (Homo sapiens) (P48145 whole entry, looked up): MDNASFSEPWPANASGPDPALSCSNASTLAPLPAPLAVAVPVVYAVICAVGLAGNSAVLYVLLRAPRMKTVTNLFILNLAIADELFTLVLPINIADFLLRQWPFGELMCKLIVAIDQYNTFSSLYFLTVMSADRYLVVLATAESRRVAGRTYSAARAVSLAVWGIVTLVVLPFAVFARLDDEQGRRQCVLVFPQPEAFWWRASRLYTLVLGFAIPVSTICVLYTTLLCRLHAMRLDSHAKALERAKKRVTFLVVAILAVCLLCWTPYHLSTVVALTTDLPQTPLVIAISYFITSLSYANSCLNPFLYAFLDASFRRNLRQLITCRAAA
On to `Cn1nccc1/C=N\NC(=O)c1ccc(Cl)cc1`, for which the inhibition was -6.59%.
On to `COc1ccc(Nc2ncc(F)c(N3CCOCC3)n2)cc1`, for which the inhibition is -9.42%.
With `Clc1ccc(-c2cc(C3CCNCC3)[nH]n2)c(Cl)c1`, the inhibition was 28.3% (active).
For `O=C(N/N=C/c1ccccc1O)C1CCCC1` the value was -6.49%; for `O=C(O)c1ccc(S(=O)(=O)N2CCOCC2)o1`, 1.56%; for `CCCOc1cccc(C(=O)Nc2ccccc2C(=O)N2CCN(C)CC2)c1`, -9.32%.
For `Cc1ccccc1CN1CCNC(=O)C1CC(=O)NCCC1=CCCCC1` (stereo not given), the inhibition was -1.59%.
The value for `CCN(CC)S(=O)(=O)c1ccc(C(=O)N2CCN(C3=NS(=O)(=O)c4ccccc43)CC2)cc1` was -4.91%; that for `COc1ccc(C(CNCC(=O)Nc2ccccc2F)N(C)C)cc1` (stereo not given) was 0.06%.
For `COc1ccc(N=C2SC(C(=O)Nc3ccc(F)cc3)CC(=O)N2C)cc1` (stereo not given) the value was 26.4% (active); for `O=C(NCc1ccccc1Cl)C1CCN(S(=O)(=O)c2cccc3nonc23)CC1`, -5.03%; for `COc1ccc(C(=O)NC(C)c2nccs2)cc1OC1CCN(C(C)C)CC1` (stereo not given), -9.73%.
On to `COc1ccc(/C=N/NC(=O)C2CC2)c(OC)c1OC`, for which the inhibition was -4.35%.
The value for `CCOc1ccc(N/C(N)=N/c2nc(C)c(C)c(=O)[nH]2)cc1` was 6%.
Regarding `CCOc1ncccc1C(=O)NCCc1ccc(OC)cc1`, the inhibition was 24.6% (active).
For `O=C(Cn1cnc2ccccc21)Nc1ccccc1-c1ccccc1` the value was -5.35%; for `CS(=O)(=O)Nc1cccc(C2=NN(C(=O)c3cccc(F)c3)C(c3cccs3)C2)c1` (stereo not given), 19.9%.
The value for `C=CCNC(=O)COC(=O)c1ccccc1C(=O)N(C)C1CCCCC1` was 23.4% (active).
The value for `CN(C)c1nc(=Nc2cccc(Cl)c2)ss1` was -8.61%; that for `CCNC(=O)c1cnn(-c2ccccc2)c1-c1ccccc1` was -4.37%.
In the case of `O=C(CN1CCc2cc3c(cc2C1)OCCCO3)Nc1ccccc1`, the inhibition is -5.17%.
For `CCc1nn(CC(=O)N2CCN(CC)CC2)c(=O)c2cccn12` the value was -11.1%; for `O=C(c1ccccc1)N1CCC(CC2CC(c3ccc(Cl)cc3)=NO2)(C(=O)NCC2CCCCC2)CC1` (stereo not given), -2.72%; for `COCC(=O)N1CCCC(C(=O)c2ccc(C(F)(F)F)cc2)C1` (stereo not given), -16.7%.
The value for `O=[N+]([O-])/C=C/c1ccc2c(ccn2Cc2ccccc2)c1` was 50.9% (active); that for `COc1ccccc1C(=O)OCC(=O)NCCNC(=O)COC(=O)c1ccccc1OC` was 1.57%; that for `Cc1cccc2c1N(CC(=O)OC(C)C)C(=O)C2=O` was -5.53%.
For `Cc1ccc(NC(=O)CN2CCC3(O)CCCCC3C2c2ccc3c(c2)OCO3)c(C)c1` (stereo not given), the inhibition was 21.5% (active).
For `O=C(NCC(=O)N(c1ccccc1)C(C(=O)NCC1CCCO1)c1ccccc1)c1cccs1` (stereo not given) the value was -0.97%; for `Cc1ccc(Nc2nnc(SCC(=O)c3cc4ccccc4o3)s2)cc1C`, -6.61%; for `O=C(NCc1ccco1)C(c1ccncc1)N(C(=O)Cn1nnc2ccccc21)c1ccccc1` (stereo not given), -15.7%.
Consider `O=C(NCCc1c[nH]c2ccccc12)C1CCN(Cc2ccc(Br)cc2)CC1`, for which the inhibition was 6.85%.
As for `Cc1cc(C)cc(N(CC(=O)NCCSCc2ccco2)S(C)(=O)=O)c1`, the inhibition is -3.97%.
As for `Clc1ccc(-c2cc(-c3ccccn3)on2)c(Cl)c1`, the inhibition is -1.76%.
The value for `Cc1nc(C)c(C(=O)Nc2cccc(C)c2C)o1` was 1.66%; that for `Cc1ccc(CN2CCN(Cc3cn(C)nc3-c3ccccc3)CC2CCO)o1` (stereo not given) was -17.8%.
The value for `COc1ccc(NS(=O)(=O)c2ccc(O)c(C(=O)OCC(=O)NC3CCCCC3)c2)cc1` was -13.8%.
For `COc1ccc(C(=O)N2CCc3cc(OC)c(OC)cc3C2c2cccc([N+](=O)[O-])c2)cc1` (stereo not given) the value was -1.43%; for `O=[N+]([O-])c1ccc(N(CCO)Cc2ccccc2)c([N+](=O)[O-])c1`, 23.9% (active); for `O=c1c([N+](=O)[O-])cc(C(F)(F)F)cn1Cc1cccc(Cl)c1`, 1%.
For `CC(C)OCCCNc1ncnc2c1[nH]c1ccc(F)cc12`, the inhibition is 26.6% (active).
For `c1ccc2c(c1)CCc1snnc1-2` the value was -15.5%; for `CCOC(=O)C1(Cc2ccccc2C(F)(F)F)CCN(C(=O)c2cc(C)n(C)n2)CC1`, -2.9%; for `CC(Oc1cccc(Cl)c1)C(=O)NC1CC(C)(C)NC(C)(C)C1` (stereo not given), -7.54%.
For `O=[N+]([O-])c1ccc(NC(=S)N2CCN(c3ccccn3)CC2)cc1` the value was -5.44%; for `Cc1ccc2[nH]cc(CCNC(=O)C3CCCCC3)c2c1`, -3.83%; for `CC(=O)Nc1ccc(NC(=O)CS(=O)(=O)c2cn(CC(=O)N3CCCCC3)c3ccccc23)cc1`, -0.17%.
As for `Cc1c(CCO)c(=O)n(-c2ccccc2)n1S(=O)(=O)c1ccc(F)cc1`, the inhibition was 33% (active).
The value for `Cc1nonc1NC(=O)c1oc2ccccc2c1C` was -9.19%; that for `CCc1nc2ccc(C(=O)N3CCN(c4cccc(Cl)c4)CC3)cc2nc1CC` was -5.19%.
With `COc1ccc(CCNC(=O)c2ccccc2OCc2ccccc2)cc1`, the inhibition was 1.73%.
The value for `COc1ccccc1CN1CCN(C(c2ccccc2)c2ccccc2)CC1` was -16.5%; that for `COc1ccc(CCNS(=O)(=O)c2cc3c(cc2C)NC(=O)CO3)cc1OC` was -11.3%; that for `COc1ccccc1CNC(=O)COc1ccc(C)nc1[N+](=O)[O-]` was 25.7% (active).
In the case of `O=C(COC(=O)c1ccccc1SCC(=O)NC1CCCCC1)NC1CCCCC1`, the inhibition was 4.41%.
The value for `CCOc1ccc(Cn2nnc(C(=O)NCc3ccccc3)c2N)cc1` was 35.9% (active); that for `Cc1cc(Cl)ccc1OCCCC(=O)NCc1ccncc1` was 2.96%; that for `CS(=O)(=O)c1ccc(Cl)c(NC(=O)Nc2ccccc2)c1` was 4.03%.
For `CCOCC(=O)Nc1ncc(S(=O)(=O)c2ccc([N+](=O)[O-])cc2)s1` the value was 19.5% (active); for `COc1ccccc1-n1c(SCC(=O)Nc2cccc(C(=O)O)c2)nnc1-c1ccccc1O`, -17.1%; for `CN(C)/C=N/c1cc(=O)n(C)c(=O)n1CC1CC1`, -1.62%.
The value for `CCCC(=O)Nc1nc2ccc(NC(=O)c3cccnc3)cc2s1` was 3.59%.
On to `Cc1cc(Cl)ccc1OCCCC(=O)NCc1ccccn1`, for which the inhibition is 5.1%.
With `O=C(CCc1ccccc1)Nc1ccc(NC(=O)C2CC2)nc1`, the inhibition was 34% (active).
For `COc1cc(OC)cc(C(=O)Nc2ccc(S(=O)(=O)Nc3cc(C)on3)cc2)c1` the value was -3.8%.
The value for `CCc1cccc(C)c1NS(=O)(=O)c1c(C)nc2sccn2c1=O` was -6.98%; that for `COc1ccc(C2C=C(c3ccc(Br)cc3)Nc3nc(NS(C)(=O)=O)nn32)cc1` (stereo not given) was 15%.
For `Cc1cccc(C(=O)NCCCN(C)CCCNC(=O)c2cccc(C)c2)c1` the value was -10.2%.
With `O=C(Nc1ccccc1C(=O)O)c1ccc(N2C(=O)C3CC=CCC3C2=O)cc1` (stereo not given), the inhibition was -9.35%.
With `S=C(NCCCc1ccccc1)Nc1ccc(Br)cc1`, the inhibition is -16.1%.
Take `O=C(Nc1nc2ccc([N+](=O)[O-])cc2s1)c1ccc(S(=O)(=O)N2CCCc3ccccc32)cc1`: the inhibition is -16.1%.
The value for `CC1(C)C(C=C(Cl)Cl)C1C(=O)NC(O)C(=O)c1ccccc1` (stereo not given) was -5.98%; that for `CC(=O)Nc1ccc(S(=O)(=O)N(C)CC(=O)NCCC2=CCCCC2)cc1` was 26.4% (active).
The value for `Cc1cc2nc(SCCN3CCOCC3)[nH]c2cc1C` was 3.59%; that for `O=C(Nc1cccc(Cl)c1N1CCOCC1)c1cccnc1` was -1.34%.
For `COc1ccc(C2=NN(C(=O)c3ccccc3C(=O)O)C(c3ccccc3O)C2)cc1` (stereo not given) the value was 1.53%; for `CC1C(=O)Nc2ccccc2N1C(=O)c1ccc(F)cc1F` (stereo not given), -4.79%.
Consider `CN(CC(=O)Nc1ccccc1C(F)(F)F)C(=O)Cc1ccccc1F`, for which the inhibition was -10.8%.
`COc1ccc(C(=O)CCC(=O)Nc2cccnc2)c(OC)c1`: the inhibition is 2.52%.
For the compound `CCOc1ccc(Cn2nnc(C(=O)Nc3ccc(OC)cc3OC)c2N)cc1`, the inhibition was 17.7%.
For `O=C(C[n+]1ccccc1)N/N=C/c1ccc(O)cc1`, the inhibition was -1.15%.
For `Cc1cccc(NC(=O)COC(=O)CCc2ccccc2)c1C` the value was -16.3%; for `COc1ccc(NC(=O)c2cc(-c3ccc(C)cc3)on2)cc1`, -12.6%; for `COc1ccc(NS(=O)(=O)c2ccc(NC(=S)NC(=O)CC(C)C)cc2)cc1`, 24.2% (active).
The value for `O=C(CSc1nc2cccnc2n1Cc1ccccc1)N1CCc2ccccc21` was -12%; that for `COc1ccc2[nH]c(=O)c(C3c4cc(OC)c(OC)cc4CCN3C(=O)c3ccco3)cc2c1` (stereo not given) was -13.4%.
Take `CCOc1ccc(OCc2ccc(C(=O)Nc3cccc(C)n3)o2)cc1`: the inhibition was -9.15%.
For `CC1CN(C(=O)CCC(=O)NCCCN2CCC(Cc3ccccc3)CC2)c2cc(Cl)ccc2O1` (stereo not given) the value was 25.7% (active); for `CC(=O)Nc1ccc(S(=O)(=O)NC2Cc3ccccc3C2)cc1`, 17.6%; for `COc1ccc(N(CC(=O)Nc2cc(OC)ccc2OC)S(=O)(=O)c2c(C)noc2C)cc1`, -4.71%.
